Screening data as filed in PubChem.
A selection: hits, their analogues and other compounds. The true share with any hit is near 10%.
bCat KO growth = primary screen for growth suppressors in beta-catenin knockout HCT116 cells (colon tumor, human) | HCT116 beta-catenin knockout viability, CellTiter-Glo, 60 h; hits give low values | viability, % at 10 µM | 1.5% of 140,000 active;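 active = viability at or under a set limit, the compound median less 4 SD, cut at about 6% in these data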;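 note: 0% = Hyamine 1622 control at 20 µM and 100% = untreated cell control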
ROMK mod = ROMK potassium channel modulators, primary screen, cell-based, thallium flux, MLSMR library; ATP-sensitive inward rectifier potassium channel 1 (Homo sapiens), P48048; Tet-inducible ROMK, thallium flux fluorescence; actives lie on both sides; B-score at 10 µM; 2% of 130,000 active; AID 1918, 2009;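 active = signal ratio slope over the read window, or its plate-corrected B-score, at least 3 SD from the plate mean, either direction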;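 note: B-score of the F/F0 ratio slope over 7 to 12 s after thallium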
Target sequence (P48048 whole entry, looked up): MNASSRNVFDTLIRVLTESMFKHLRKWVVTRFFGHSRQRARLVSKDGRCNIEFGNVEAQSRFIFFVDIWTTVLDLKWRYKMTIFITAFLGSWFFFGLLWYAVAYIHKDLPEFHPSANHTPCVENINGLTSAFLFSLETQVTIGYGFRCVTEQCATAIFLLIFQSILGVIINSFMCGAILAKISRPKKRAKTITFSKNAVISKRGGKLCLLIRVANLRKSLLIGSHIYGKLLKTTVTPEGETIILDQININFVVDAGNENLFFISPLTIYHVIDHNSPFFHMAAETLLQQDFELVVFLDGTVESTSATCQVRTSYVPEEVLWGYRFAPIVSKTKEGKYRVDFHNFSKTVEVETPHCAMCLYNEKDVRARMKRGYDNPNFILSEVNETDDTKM
Insulin prom inh = inhibitors of insulin promoter-driven GFP, primary screen, imaging, TRM-6 cells (human fetal islet line), eGFP reporter, cell count; reporter expression induced with tamoxifen; 0.9% of 130,000 active; AID 1273, 2008; inhibition, % at 2 µM;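 active = inhibition above the mean plus 3 SD, with well images judged a real hit on visual review, cut at about 60% in these data, passing the limit was not always enough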
Lmaj promast = Leishmania major promastigote growth inhibition, primary screen. AID 1063, 2008. inhibition, % at 10 µM. Leishmania major promastigotes, resazurin fluorescence viability. 9% of 200,000 active; in the data active = inhibition above about 50%;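 note: promastigotes grown with compound for 44 hours at 28 °C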
HCT116 PTEN-null = growth suppression of PTEN-null HCT116, primary screen, cell-based, CellTiter-Glo | HCT116 PTEN-null viability, 60 h; hits give low values | viability, % at 10 µM | 1.2% of 140,000 active | AID 827, 2007;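 active = viability at or below a set limit, 4 SD under the median of all tested compounds, cut at about 3.7% in these data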;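 note: PTEN knockout HCT116 line with beta catenin targeted HCT116 as companion control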
p97 ATPase inh = inhibitors of human p97 ATPase, primary screen, biochemical; recombinant p97 ATPase, Kinase-Glo ATP luminescence, 3 h; 0.42% of 220,000 active; AID 1481, 2009; Transitional endoplasmic reticulum ATPase (Homo sapiens), P55072; inhibition, % at 8 µM; in the data active = inhibition above about 15%;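 note: 0% = DMSO vehicle and 100% = wells lacking enzyme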
* = called active by the depositor; i = inactive; . = no result given.

SMILES | bCat KO growth | ROMK mod | Insulin prom inh | Lmaj promast | HCT116 PTEN-null | p97 ATPase inh
Cc1c(CCC#N)c(N2CCN(C3CCCCC3)CC2)n2c(nc3ccccc32)c1C#N | . | -0.32 | . | . | . | .
Oc1ccccc1CNc1ccc(OC(F)(F)F)cc1 | . | 0.18 | . | -4 | . | 1
Cc1ccc2nc(NCC(=O)O)nc(-c3ccccc3)c2c1 | 100 | . | -25 | -4 | 101 | 0
Brc1ccc(-c2cn3c(n2)CCc2ccc4cccnc4c2-3)cc1 | 63 | . | -8 | 100* | 63 | 4
Oc1ccc(/C=N/NC(=S)NCc2ccco2)cc1 | 94 | . | -13 | -4 | 101 | 0
CCOc1cc(C(=O)CCC(=O)OCC(=O)NC(=O)NCC(C)C)ccc1O | . | . | . | . | . | 2
COc1ccccc1NS(=O)(=O)c1cc(NC(=O)C2CC2)ccc1N1CCOCC1 | . | 0.065 | 7 | 88* | . | -3
C[C@@H]1CN(C2CCN(Cc3nc(C(c4ccccc4)c4ccccc4)no3)CC2)C[C@H](C)O1 | . | . | -40 | 85* | . | -1
COc1ccc(NCc2ccc3c(c2)OCO3)cc1Cl | 84 | . | -13 | 84* | 89 | 1
O=C(/C=C/c1ccco1)Nc1nc(-c2ccccn2)cs1 | . | 0.6 | . | 100* | . | 6
CCn1c(=O)cc(SCC(=O)N2CCN(c3ccccc3F)CC2)c2ccccc21 | 81 | . | 21 | 53* | 80 | 2
O=C(Nc1ccc(Cl)cc1)N(CCCN1CCOCC1)Cc1cccs1 | 90 | . | . | 8 | 88 | 4
Cc1cc(C)n(Cc2ccc(NC(=O)c3c([N+](=O)[O-])c(C)nn3C)cc2)n1 | 104 | 0.53 | 26 | -4 | 105 | 2
Cc1cc(N)n2nc(-c3ccccc3)cc2n1 | 70 | 0.62 | 42 | 55* | 74 | -15
Cc1cccc(NC(=O)c2cccc(N3C(=O)C4C5CCC(C5)C4C3=O)c2)c1C (centres undefined) | 89 | -0.76 | . | -8 | 93 | 2
O=C(COC(=O)COc1ccccc1)NC1CCCc2ccccc21 (centres undefined) | 87 | . | . | -1 | 93 | -7
CCN1CCCC1CNCc1ccccc1OCc1ccc(F)cc1 (centres undefined) | 70 | -1.8 | -97 | 100* | 83 | -1
Cc1ccc(C(=O)O)cc1NC(=S)NC(=O)c1ccc(-c2ccc(Cl)cc2)o1 | . | . | . | . | . | -5
C(=N\Nc1ccccc1)/c1ccc(N2CCOCC2)cc1 | 97 | 0.01 | 17 | 3 | 96 | -3
Cc1ccc(C(C)(C)C)c(OCCOCCN2CCCC2)c1 | 63 | 0.25 | 4 | 96* | 60 | 0
C/C(=N\NC(=O)C1CCCN(S(=O)(=O)c2ccccc2)C1)c1ccccn1 (centres undefined) | 6 | . | 61 | 99* | 10 | 1
Cc1ccc(-n2nc3c(c2NC(=O)c2ccc(S(=O)(=O)N4CCOCC4)cc2)CSC3)c(C)c1 | 79 | . | -42 | 2 | 79 | 5
CSc1nc(-c2ccc(Cl)cc2)nn1C(=O)c1ccccc1 | 89 | -0.0032 | 79* | -4 | 100 | -2
Cc1cccc(CN2CCN(C(=O)CCl)CC2)c1 | 44 | . | . | 100* | 39 | 3
CCc1ccc(NC(=O)c2cccnc2)cc1 | 91 | . | i | -7 | 100 | 1
SMILES | bCat KO growth | ROMK mod | Insulin prom inh | Lmaj promast | HCT116 PTEN-null | p97 ATPase inh
O=C1c2ccccc2NC(c2ccc(-c3ccc(Br)cc3)o2)N1O (centres undefined) | 4.5* | . | -11 | 99* | 3.4* | 7
COC(=O)c1cc2ccsc2n1Cc1ccccc1F | 87 | 0.42 | -100 | -2 | 93 | 4
O=C(O)CCn1nnc2ccccc21 | . | . | . | . | . | 1
Cc1cccc(-c2cc3nc4c(c(NCc5ccco5)n3n2)CCCC4)c1 | 69 | -0.15 | . | 67* | 64 | -2
CCNc1nc(SCCOc2ccc(C)cc2)nc(N(C)C)n1 | 74 | . | . | -1 | 66 | 0
CC1=CC(=O)C=C(C)C1=NOS(=O)(=O)c1ccccc1 | 1.6* | . | i | 100* | 2.7* | -2
COc1ccc(CN(C)C(=S)Nc2ccc(Cl)cc2)cc1 | . | -0.67 | -36 | -5 | . | -7
COc1ccc(-c2c(C#N)c(SCC(=O)c3cc4ccccc4oc3=O)nc(C)c2C(=O)Nc2ccccc2)cc1 | 3.2* | . | . | -6 | 4 | 7
CS(=O)(=O)N(CC(=O)NCc1ccncc1)Cc1ccc(Cl)cc1 | 94 | 0.63 | 50 | -5 | 92 | 2
Cc1ccccc1NC(=O)Cn1nnc(-c2ccc(CN3CCC(C)CC3)cc2)n1 | . | . | . | . | . | 0
C=CCNC(=O)c1onc(CSc2cc(C)ccc2C)c1C(=O)O | 104 | . | 46 | -5 | 100 | -2
CCOc1ccc(C(=O)NN2C(=S)NC(C)(C)C=C2C)cc1 | . | . | . | . | . | 4
CCOC(=O)c1cnc(SCC(=O)Nc2ccccc2N2CCOCC2)nc1N | . | . | 31 | -4 | . | 4
Cc1ccc(OCC(=O)N/N=C/C=C/c2ccco2)cc1 | 83 | 1.3 | . | 76* | 83 | 8
C#CCNC(=O)C1=C[C@@H](C(C)(C)C)C[C@@H](OCc2ccc(CO)cc2)O1 | . | . | . | 98* | . | 9
Cn1cc([N+](=O)[O-])c(C(=O)NNC(=O)c2ccc([N+](=O)[O-])cc2Cl)n1 | . | 0.79 | . | 1 | . | 2
O=C1CC(=O)c2c1cccc2[N+](=O)[O-] | . | -0.68 | . | . | . | 17*
CN(c1ccc(OCC(=O)OCC(=O)NCc2ccco2)cc1)S(=O)(=O)c1ccc2ccccc2c1 | . | -0.16 | . | -12 | . | 0
Oc1ccc(CN2CCC(Cc3ccccc3)CC2)c2cccnc12 | . | . | -79 | 101* | . | 8
Cc1nccn1-c1ccc(C(F)(F)F)cc1NC=O | 107 | . | -15 | -4 | 107 | 1
CN(Cc1ccc(Cl)s1)C(=O)CCl | . | 0.1 | . | 84* | . | 7
CCN(CC)CCCN=Cc1c(O)n(Cc2ccccc2)c(=O)c2ccccc12 | 74 | . | 54 | 99* | 75 | 0
CC1CCCC(C)N1c1nnc(N)s1 (centres undefined) | 100 | -0.025 | 5 | -2 | 101 | -5
Nc1cc(N)c(OCC(F)(F)F)cc1OCC(F)(F)F | 100 | . | -19 | 88* | 99 | 19*
Nc1c(C(=O)Nc2nc3ccccc3s2)sc2nc(-c3cccs3)ccc12 | -0.1* | . | -196 | 1 | 0.1* | 8
O=C(c1ccc(Cl)c([N+](=O)[O-])c1)N1CCN(Cc2ccc3c(c2)OCO3)CC1 | . | 0.18 | -121 | 82* | . | 0
CCOC(=O)c1oc2nc3c(cc2c1N)CCCC3 | . | . | . | . | . | 8
C/C(=N\NC(=O)C1COc2ccccc2O1)c1ccc(C)o1 (centres undefined) | 102 | 0.31 | 22 | -5 | 111 | 0
CCSc1nc(C)cc(C)c1S(=O)(=O)c1ccccc1C | 83 | . | -50 | 88* | 87 | 3
